# Laboratory results taken from PubChem BioAssay (NCI).
# This is part of a sample that, as a whole, favours compounds with a hit. Of some 83,000 tested, about 20% had one in any assay.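 Values shown are percent growth following 48 h exposure of cells in 96-well plates to a single concentration of compound; below 10 was considered active.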 Values without a mark were called inactive. The source made the active and inactive calls.
# What was measured:
# Assay in all cases: NCI-60 one-dose screen, 48 h (100 = growth as untreated, 0 = no growth, -100 = all killed)
# [1] = tested on: SK-MEL-2 melanoma; conditions: 10 µM unless noted
# [2] = tested on: EKVX NSCLC; conditions: 10 µM unless noted
# [3] = tested on: SN12C renal; conditions: 10 µM unless noted
# [4] = tested on: UO-31 renal; conditions: 10 µM unless noted
# [5] = tested on: TK-10 renal; conditions: 10 µM unless noted
# [6] = tested on: ACHN renal; conditions: 10 µM unless noted
# [7] = tested on: CAKI-1 renal; conditions: 10 µM unless noted
# [8] = tested on: A498 renal; conditions: 10 µM
# [9] = tested on: HL-60(TB) leukemia; conditions: 10 µM unless noted
# [10] = tested on: CCRF-CEM leukemia; conditions: 10 µM unless noted
# [11] = tested on: SR leukemia; conditions: 10 µM unless noted
# [12] = tested on: RPMI-8226 leukemia; conditions: 10 µM unless noted
# [13] = tested on: OVCAR-8 ovarian; conditions: 10 µM unless noted
# [14] = tested on: OVCAR-5 ovarian; conditions: 10 µM unless noted
# [15] = tested on: OVCAR-4 ovarian; conditions: 10 µM unless noted
# [16] = tested on: SK-OV-3 ovarian; conditions: 10 µM unless noted
# [17] = tested on: IGROV1 ovarian; conditions: 10 µM unless noted
# [18] = tested on: OVCAR-3 ovarian; conditions: 10 µM unless noted
# [19] = tested on: HS 578T breast; conditions: 10 µM unless noted
# [20] = tested on: MOLT-4 leukemia; conditions: 10 µM unless noted
Structure (SMILES),growth [1],growth [2],growth [3],growth [4],growth [5],growth [6],growth [7],growth [8],growth [9],growth [10],growth [11],growth [12],growth [13],growth [14],growth [15],growth [16],growth [17],growth [18],growth [19],growth [20]
O=C(CN1CCN(C(=O)c2ccco2)CC1)Nc1ccc(Cl)cc1C(=O)c1ccccc1Cl,46.6%,94.3%,105%,35.3%,132%,81.3%,91.7%,83.8%,49.4%,163%,72.7%,53.6%,87.1%,95.9%,87.5%,112%,57.8%,115%,78.3%,
NC(=S)c1cn(C2OC(CO)C(O)C2O)c2ncnc(N)c12 (centres undefined),-58.1% (active),-4.9% (active),-10.5% (active),-9.32% (active),-29.5% (active),-6.08% (active),-36.6% (active),-32.5% (active),-72.9% (active),-40.6% (active),-50.4% (active),-39.8% (active),3.53% (active),-29.6% (active),-7.48% (active),17%,0.391% (active),-26.2% (active),-25.4% (active),
CC12CCC3C(CCC4Cc5[nH]c6ccccc6c5CC43C)C1CCC2O (centres undefined),67.2%,56.8%,42.8%,56.9%,57.3%,48.3%,45.1%,31.8%,-32.9% (active),8.61% (active),,-20% (active),36.9%,122%,51.8%,29.5%,50.8%,-28.3% (active),-8.19% (active),21.6%
COC1=CC(=O)O[C@@H](/C=C/c2ccc3c(c2)OCO3)C1,-20.1% (active),114%,100%,87.5%,102%,110%,107%,59.2%,114%,61.2%,,49.9%,99.3%,95.7%,112%,110%,99.2%,153%,95.1%,91%
O=C(c1cccc(O)c1O)c1cn(Cc2ccc(F)cc2)c2cccc(O)c12,-6.9% (active),52.4%,34%,-10.3% (active),77%,21.5%,21.5%,108%,-32.8% (active),4.35% (active),,9.16% (active),30.5%,33.8%,39%,40.7%,-42.8% (active),22.3%,45.5%,4.3% (active)
COC(=O)[C@]12CCC(C)(C)C[C@H]1[C@H]1C(=O)C[C@@H]3[C@@]4(C)C[C@@]5(CC(C)(C)[C@@H]4CC[C@@]3(C)[C@]1(C)CC2)OO[C@@](C)(C(F)(F)F)O5,92.3%,93.6%,92.4%,87.8%,95.7%,93.6%,68.7%,78.2%,101%,94.8%,,90.3%,97.6%,94.1%,81.1%,103%,97.8%,106%,99.7%,93.6%
NC(N)=N/N=C\c1c[nH]c2ccc(Br)cc12,99.9%,93.8%,68.5%,86.1%,116%,95.4%,101%,89.7%,93.5%,78.6%,,80.8%,83.1%,91.8%,97.2%,97.4%,101%,81.4%,80.6%,79.2%
COc1cccc2c1c(C(=O)C(=O)Nc1cc(C)no1)cn2Cc1ccc(F)cc1,75.1%,78.9%,62.2%,57.5%,82.6%,88.6%,86.7%,91.1%,1.01% (active),66.6%,,20.7%,81.7%,76.1%,90.9%,102%,37%,3.35% (active),53.3%,32.5%
O=C(CC1(O)C(=O)N(Cc2ccccc2)c2ccc(F)cc21)c1ccc(C(=O)NCC2CCC3(CC2)OOC2(CCCCC2)OO3)cc1 (centres undefined),-12.9% (active),-68.5% (active),-59.5% (active),-76.3% (active),-93.6% (active),-80.7% (active),-87.1% (active),-88.5% (active),-57.5% (active),-36.9% (active),-44.8% (active),-29.7% (active),-30.5% (active),4.61% (active),-32.4% (active),41.1%,-38.1% (active),-76.9% (active),-9.82% (active),
CC[CH2][Sn]([Cl])([Cl])[CH2]CC,52.4%,104%,74.5%,76.6%,56.8%,76.3%,64.1%,47.4%,54.9%,10%,,19%,89.7%,94.9%,95.2%,107%,84.6%,105%,96.8%,58.6%
C/C(=C\c1ccn(-c2ccc(N)cc2C(F)(F)F)n1)[C@@H]1C[C@@H]2O[C@]2(C)CCC[C@H](C)[C@H](O)[C@@H](C)C(=O)C(C)(C)[C@@H](O)CC(=O)O1,18.1%,33.7%,22.6%,38.2%,39.8%,50%,31.4%,-4.95% (active),-0.118% (active),16.3%,12.2%,5.57% (active),17.4%,24.1%,69.7%,0.896% (active),43.5%,12.5%,-10.7% (active),
Cc1ccc2c(C(C[N+](=O)[O-])c3cccs3)c(-c3ccccc3)[nH]c2c1 (centres undefined),20.7%,35.9%,32%,34.8%,64.7%,33.8%,2.76% (active),-19.6% (active),0.431% (active),15%,,11.8%,33%,58.8%,38%,22.7%,31.4%,10.2%,-11.7% (active),16.2%
COc1cccc2c1c(C(=O)c1ccco1)cn2Cc1ccc(F)cc1,73.8%,172%,72.4%,77.1%,143%,107%,184%,135%,162%,177%,,182%,108%,122%,114%,122%,8.63% (active),108%,122%,307%
CN1CCC(O)(c2ccc(F)cc2)C(C(=O)c2ccc(F)cc2)C1 (centres undefined),91.2%,106%,104%,84.7%,110%,101%,104%,104%,134%,85.2%,,-9.61% (active),102%,93.2%,102%,102%,96.3%,111%,101%,94.2%
CN1C(=O)N[C@H]2[C@@H]3NC(=O)c4ccc(Br)n4[C@@H]3C[C@]21O,-55.5% (active),-17.4% (active),-14.1% (active),9.15% (active),-16.7% (active),-24.6% (active),6.74% (active),-47.8% (active),-20% (active),-15% (active),,-23.2% (active),-12.4% (active),-2.49% (active),-13.9% (active),-2.3% (active),-13.9% (active),-28.7% (active),-28.5% (active),-9.97% (active)
C[C@@H]1CCC2[C@@H](C)[C@H](OC(=O)CCC(=O)NCCNC(=O)Cc3cc(=O)oc4cc(N(C)C)ccc34)O[C@@H]3O[C@]4(C)CC[C@@H]1C23OO4 (some centres undefined),40.7%,35.3%,32.2%,13%,20%,40.3%,44.1%,64.9%,-38.8% (active),23%,-16.8% (active),15.1%,23.8%,49%,49.1%,92.3%,55%,37.7%,49.5%,
